IkB signaling: suppresses IkB signaling in ABC-DLBCL reporter cells. ABC-DLBCL IkBa-CBG/CBR dual luciferase ratio, 4 h; response scale: scaled: untreated 0%, proteasome inhibitor 100%. Potency, µM (doses to about 57.1 µM), inactives show top-dose IkBa stabilization activation. 110,000 tested, 0.04% active. AID 445; active = well fitted curve in the direction sought with a large enough effect in the signal ratio, not every such curve was filed as active; inconclusive = small, poorly fitted or top-dose-only effect, or a change in a side signal; the % refers to the signal ratio;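 also: the direction sought is a rising ratio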
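In this assay, an IκBα–CBG68 fusion accumulates when IKK-driven degradation is blocked; native CBR normalizes for cell number. OCI-Ly3 cells were treated 4 h with compound and doxycycline, then green and red light read after Chroma-Glo addition.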
ERK AVP inh: vasopressin-driven ERK pathway inhibition. HEK293-V1b, vasopressin-stimulated pERK AlphaScreen. Potency, µM (doses to about 57.5 µM), for the others: at the highest dose activity, negative = inhibition, usual class: inhibitors. 72,000 tested, 0.99% active. AID 995; also: % is scaled to controls: 0 for no effect and ±100 for the full control effect; nearly all actives have a fitted effect of over 55% in size
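V1b-HEK293 cells; cpd 30 min 37C; 25 nM vasopressin 5 min; lyse 10 min; AlphaScreen beads 5 hr RT. Normalized to DMSO basal and 25 nM vasopressin; AC50 by Hill fit.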
CRE Fsk mod: alters forskolin-stimulated CRE reporter signaling in CHO cells | 71,000 tested, 2.5% active | CHO CRE-bla reporter (cAMP response element driving beta-lactamase), forskolin EC10, beta-lactamase ratio | Potency, µM (titrated, usually from 38.2 µM), without a hit: top-dose activity change, negative = inhibition, hits mostly activators; active = well fitted activation curve with a large enough effect in the signal ratio, with a control signal flat, not every such curve was filed as active; inconclusive = small, poorly fitted or top-dose-only effect, or effect the other way, or a change in a side signal; the % refers to the signal ratio; also: % of control where 0% means no effect
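Beta-lactamase reporter under a cAMP responsive element in CHO cells; compounds tested in titration series against EC10 NKH 477, 3 h at 37 °C. Read-out: CCF4 FRET ratio 460nm/530nm (excitation 405nm) giving %Activity, fitted to AC50.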
TSHR ag: agonists of human thyroid stimulating hormone receptor | P16473 | HEK293-CNG-TSHR cells (CNG channel as cAMP sensor), membrane potential dye, cAMP | Potency, µM (highest dose often 57.1 µM), for the others: at the top dose activation, usual class: activators | 73,000 tested, 0.48% active; active = well fitted activation curve with a large enough effect in the main read-out, with a control signal flat, not every such curve was filed as active; inconclusive = small, poorly fitted or top-dose-only effect, or a change in a side signal; inactive = no such curve, though single readings can be large or run the other way; % of control where 0% means no effect;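 also: the control signal comes from parental cells without the receptor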
Target sequence (P16473 whole entry, looked up): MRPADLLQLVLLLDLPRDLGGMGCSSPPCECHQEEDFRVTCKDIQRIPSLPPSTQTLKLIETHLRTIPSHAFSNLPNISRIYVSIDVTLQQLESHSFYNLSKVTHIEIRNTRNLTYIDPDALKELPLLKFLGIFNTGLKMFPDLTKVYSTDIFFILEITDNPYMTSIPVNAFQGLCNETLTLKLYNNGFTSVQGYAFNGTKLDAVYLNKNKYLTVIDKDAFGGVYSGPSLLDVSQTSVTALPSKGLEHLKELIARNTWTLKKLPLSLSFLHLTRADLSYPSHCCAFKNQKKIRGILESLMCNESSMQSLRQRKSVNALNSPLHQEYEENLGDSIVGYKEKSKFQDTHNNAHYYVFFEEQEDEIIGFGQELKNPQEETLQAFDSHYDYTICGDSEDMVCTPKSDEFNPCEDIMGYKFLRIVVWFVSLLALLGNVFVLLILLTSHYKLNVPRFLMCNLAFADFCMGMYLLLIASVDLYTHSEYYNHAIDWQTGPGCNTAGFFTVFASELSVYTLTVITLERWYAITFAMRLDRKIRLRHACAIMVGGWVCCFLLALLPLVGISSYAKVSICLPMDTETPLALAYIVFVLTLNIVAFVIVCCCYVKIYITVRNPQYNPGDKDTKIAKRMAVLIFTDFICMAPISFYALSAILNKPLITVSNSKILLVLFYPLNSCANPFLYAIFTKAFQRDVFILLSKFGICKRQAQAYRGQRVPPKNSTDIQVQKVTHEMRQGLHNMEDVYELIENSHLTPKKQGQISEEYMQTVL
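HEK 293 cells stably expressing TSHR and a modified CNG channel, with CNG-only parental cells as counterscreen, were preloaded 60 min at room temperature with membrane potential dye containing 100 uM RO 20-1724. Compound exposure was 30 min, and depolarization was read as fluorescence at 590 nm.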
HEK293 cAMP ctrl: parental HEK293 cAMP activation (counter-screen); parental HEK293 CNG cAMP sensor, membrane potential fluorescence; 73,000 tested, 2.5% active; Potency, µM (top dose mostly 57.1 µM), inactives show at the highest dose activation, actives largely listed as activators; also: % of control where 0% means no effect; nearly all actives have a fitted effect of over 55% in size
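Counterscreen for endogenous-receptor signalling: CNG-channel HEK 293 cells report cAMP rise by membrane depolarization. After 60 min dye equilibration with 100 uM RO 20-1724, compounds incubated 30 min before bottom-read fluorescence at 590 nm.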
An asterisk follows results filed as active; ? = inconclusive; · = no result given; [ ] = dose if it differs, or a comment. A selection: hits, their analogues and other compounds. The true share with any hit is near 3.6%. Unless noted, calls follow the shape of the dose curve; as a rule, active = well fitted curve in the direction sought with a large enough effect; inconclusive = small, poorly fitted or top-dose-only effect, or another doubt; inactive = no such curve, though single readings can be large; an effect the other way counts as inactive or inconclusive. Potency is read from the fitted curve at half-maximal effect.

SMILES	IkB signaling	ERK AVP inh	CRE Fsk mod	TSHR ag	HEK293 cAMP ctrl
Cc1ccc(C(=O)CSc2nnc(CNc3nc(-c4ccccc4)cs3)n2C)cc1	?	13µM*	?	24%	15%
CCNc1ncc2nc(CCc3ccccc3)c(=O)n(CCOC)c2n1	-2%[11.4 µM]	-28%	?	14%	30%
c1ccc(C2NCCn3cccc32)cc1 (stereo unspecified)	0%	-23%	-7%	-14%	-2%
COc1ccc(OC)c(N=c2oc3cc(O)ccc3cc2C(N)=O)c1	?	?	10µM*	11%	14%
O=C1CN(C(=O)C2CCCCC2)C(c2ccccc2)c2cc(F)ccc2N1 (stereo unspecified)	0%	·	·	·	·
Cn1c(=O)cnc2cnc(Oc3ccccc3)nc21	-3%[11.4 µM]	3%	22%	-4%	1%
O=C(O)C1C2CCC(O2)C1C(=O)Nc1cccc(F)c1 (stereo unspecified)	3%	0%	10µM*	0%	-3%
CCCCC#Cc1nc(NC)c2ncn([C@@H]3O[C@@H](CO)[C@H](O)[C@H]3O)c2n1	1%	?	20µM*	6%	0%
CCc1nc(N2CCC(C)CC2)c2oc3ccccc3c2n1	5%	20%	10µM*	?	16µM*
N#Cc1c2n(c3c(=O)n(Cc4ccc(Cl)cc4)cnc13)CCCCC2	6%	-26%	3.2µM*	6%	56%
N#CCSc1nnc(COc2cccc3ccccc23)n1-c1ccccc1	?	-11%	-4%	?	13µM*
CCCCCCOC(=O)C(C#N)c1nc2ccccc2nc1N1CCCCC1 (stereo unspecified)	3%	-6%	?	3%	15%
COCCN1Cc2cccc(C(=O)Nc3cc(OC)ccc3OC)c2C1=O	0%	-5%	10µM*	12%	6%
Cc1cnc(CNc2ncnc3ccc(-c4ccccc4C)cc23)cn1	4%[11.4 µM]	-29%	?	?	?
COc1cccc(NC(=O)CSc2nc3n[nH]c(C)c3c(=N)n2-c2cccc(OC)c2)c1	?	7%	2.5µM*	6%	8%
Cc1ccccc1Cn1cnc2c(nnn2Cc2ccc(F)cc2)c1=O	-1%	12%	10%	?	?
Cc1ccc2c(c1)N(CCC(=O)NCCCOC(C)C)C(=O)C(C)O2 (stereo unspecified)	-2%	20%	13µM*	10%	6%
CCC(=O)NCCn1c(C)cc2ccccc21	-2%	·	10µM*	?	?
CCOc1ccc2[nH]c(=O)c(CN(Cc3cccs3)Cc3nnnn3C(C)(C)C)cc2c1	?	-1%	-16%	?	25µM*
C=CCn1c(SCC(=O)N2CCOCC2)nc2sc3c(c2c1=O)CCCC3	-4%	?	?	·	4%
Cc1ccc(C)c(Cn2nnc3c(=O)[nH]c(C4CCCN(C(=O)C5CCCCC5)C4)nc32)c1 (stereo unspecified)	?	19%	?	?	20µM*
CN(C)c1nc(OCCOC(=O)c2ccccc2)nc(N(C)C)n1	0%	4%	5µM*	20%	30%
Cc1ccc(-c2nc(S(=O)(=O)c3ccc(C)cc3)c(N3CCCCC3)o2)cc1	5%	·	·	·	·
CC1CCCCN1C(=O)Cn1c(=O)n(CCC(=O)NCc2ccco2)c(=O)c2sccc21 (stereo unspecified)	8%	-8%	?	5%	7%
Cc1nc(-c2ccccc2)sc1-c1ccc(SCC(=O)NCc2ccccc2)nn1	-1%	·	·	·	·
SMILES	IkB signaling	ERK AVP inh	CRE Fsk mod	TSHR ag	HEK293 cAMP ctrl
CC1CCN(CC(=O)Nc2sc3c(c2C#N)CCC3)CC1	-1%	1%	-1%	?	7.9µM*
O=c1oc2ccccc2c2c1ncn2-c1ccccc1	-3%	-24%	?	25%[11.4 µM]	-1%[11.4 µM]
CN(Cc1ccco1)c1ncnc2ccc(-c3cccc(NS(C)(=O)=O)c3)cc12	0%[11.4 µM]	?	1.3µM*	?	?
O=C(CSCc1ccccc1)N1CCN(c2ccc(F)cc2)CC1	-1%	-19%	-24%[7.6 µM]	?	?
Cc1ccc(NC(=O)c2cc(-c3cccc(O)c3)on2)cc1C	11%	32µM*	?	1%	5%
CC(=O)NCc1nc2ccccc2n1Cc1ccccc1C	4%	·	-11%	2%	5%
COc1cccc2[nH]c3c(N4CCCCC4)ncnc3c12	-3%	20µM*	?	3%	5%
Cn1nnnc1SCC(=O)Nc1ccccc1N1CCOCC1	0%	5%	?	-3%	8%
COc1ccc(-c2noc(-c3ccccc3C(=O)Nc3cccc(OC)c3)n2)cc1	?	-13%	5%	?	13µM*
CN(Cc1ccccc1)c1oc(COc2ccccc2F)nc1C#N	2%	?	21%	?	25µM*
Cc1cc(C)n2c(Br)c(CSc3nc4ccccc4o3)nc2n1	-1%	?	6.3µM*	·	40%
C=CCN(CC=C)c1nc2ccccc2nc1C(C#N)C(=O)OCCOC (stereo unspecified)	-1%	6%	16µM*	?	?
COc1ccc(Cc2nc(-c3ccc(-n4cccc4)cc3)no2)cc1OC	5%	-21%	?	?	?
C=CCc1cccc2cc(C(=O)N(CC)CC)c(=O)oc12	2%	21%	6%	7%	7%
COCCCn1c2nc3ccccc3nc2c2c(=O)n(Cc3ccccc3Cl)cnc21	2%	7%	20%	?	25µM*
CN1CCN(Cc2nc3c(c(=O)[nH]c(=O)n3C)n2Cc2c(F)cccc2Cl)CC1	2%	·	14%	0%	13%
CCOc1cc2c(cc1OCC)C(c1cc(OC)c(O)c(OC)c1)NCC2 (stereo unspecified)	-2%	?	10µM*	0%[11.4 µM]	5%
COc1ncc2nc(-c3cccs3)c(=O)n(Cc3cccs3)c2n1	1%[11.4 µM]	-2%	2.5µM*	0%	5%[2.29 µM]
O=C(c1scc2c1CCCC2)N1CCCCC1	1%	-4%	-9%	4%[11.4 µM]	27%
Cc1ccc(S(=O)(=O)Cn2nnnc2C(CC(C)C)N2CCN(c3ccc(F)cc3)CC2)cc1 (stereo unspecified)	-2%	-16%	-10%	2%	14%
N#Cc1cc2c(=O)n3ccccc3nc2n(CCCn2ccnc2)c1=N	0%	2%	10µM*	-1%	-12%
O=C(Nc1ccc(Cl)cc1C(=O)Nc1ccc(Br)cn1)c1ccco1	?	-6%	23%	?	20µM*
CCc1nnc(NC(=O)CSc2nnc(-c3ccccc3O)n2-c2ccc(C)cc2)s1	4%	?	-2%	?	?
CN(C)CCNC(=O)C(=O)NCC(c1ccc2c(c1)OCO2)N1CCOCC1 (stereo unspecified)	-2%	·	·	·	·

Screening results from PubChem.
